# Over roughly 33,000 sequences, “e-score” has its median near -0.053; the highest 2% begin near 0.38. This excerpt belongs to a sample that is enriched for the highest values.
# Target: T1, SIX1 homeodomain (reference allele) (human, UniProt Q15475 108-198)
# T1 sequence: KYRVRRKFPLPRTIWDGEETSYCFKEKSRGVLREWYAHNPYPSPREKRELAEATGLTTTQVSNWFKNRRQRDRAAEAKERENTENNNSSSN
# Assay: universal protein binding microarray; Universal all-10-mer PBM (8x60K, AMADID 030236), 300 nM GST-tagged protein, Alexa Fluor 488 anti-GST; buffer, salt, pH and temperature not stated (as in Berger); high values mean tight binding
# Conditions: protein: ivt; tags: N-terminal GST; dsDNA, one strand shown
# In short: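 Duplicate protein binding microarrays (universal 'all 10-mer', 8×60K format) were incubated with GST-tagged homeodomains at 300 nM final concentration. Binding was quantified as 8-mer E-scores with the Universal PBM Analysis Suite.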
row,Sequence,binding signal
1,CCTTGATA,0.317 ± 0.0459 E-score
2,AAGGTATG,0.201 ± 0.00407 E-score
3,CCCGTGTA,0.171 ± 0.0224 E-score
4,ATCCGAAT,0.313 ± 0.0137 E-score
5,AAATGATA,0.415 ± 0.0488 E-score
6,GATCGTGC,0.276 ± 0.0195 E-score
7,ACATCGCA,0.152 ± 0.012 E-score
8,ATTATCAA,0.165 ± 0.0524 E-score
9,ACCCGGAT,0.411 ± 0.0469 E-score
10,CGGCTCAC,0.174 ± 0.0262 E-score
11,CCGATAAC,0.239 ± 0.00451 E-score
12,GGATACAA,0.354 ± 0.037 E-score
13,AAGGATCG,0.349 ± 0.00351 E-score
14,ATATCCCA,0.418 ± 0.0119 E-score
15,AGGCGGAT,0.346 ± 0.0312 E-score
16,AGATCATC,0.344 ± 0.0462 E-score
17,GAGCCATA,0.183 ± 0.0105 E-score
18,CCGCATTA,0.157 ± 0.0248 E-score
19,TGATATAA,0.297 ± 0.032 E-score
20,GATATTCA,0.232 ± 0.0803 E-score
21,CGTATTAC,0.26 ± 0.0203 E-score
22,CTATCCTA,0.198 ± 0.0137 E-score

row,Sequence,binding signal
1,CCCCTCTC,0.161 ± 0.0741 E-score
2,AGATATCA,0.451 ± 0.0439 E-score
3,GATCGGGC,0.296 ± 0.015 E-score
4,GAAGGATC,0.39 ± 0.012 E-score
5,ATACTGCA,0.242 ± 0.0213 E-score
6,ATCACTTC,0.3 ± 0.0422 E-score
7,CAGATGAG,0.203 ± 0.0236 E-score
8,GGATAGTA,0.332 ± 0.00348 E-score
9,CGCATATA,0.158 ± 0.0261 E-score
10,AGATCTCC,0.184 ± 0.0698 E-score
11,GCCGATAC,0.42 ± 0.0113 E-score
12,GAGATCGA,0.271 ± 0.0142 E-score
13,AGAATGAT,0.216 ± 0.0443 E-score
14,CTACGATC,0.233 ± 0.0113 E-score
15,ATCCCGCC,0.27 ± 0.00284 E-score
16,GATATAGA,0.318 ± 0.034 E-score
17,AACACCTG,0.267 ± 0.00339 E-score
18,CGGGATCC,0.393 ± 0.0513 E-score
19,TAATCCAA,0.1853 ± 0.00116 E-score
20,TAAAGATA,0.167 ± 0.162 E-score
21,GGATCGAC,0.297 ± 0.113 E-score
22,CACGTATA,0.304 ± 0.0586 E-score

row,Sequence,binding signal
1,CGGTGTGA,0.204 ± 0.0905 E-score
2,AGAGATAG,0.153 ± 0.0279 E-score
3,GTATCGAC,0.405 ± 0.0127 E-score
4,GGATCGAA,0.267 ± 0.0826 E-score
5,GGATACAC,0.405 ± 0.0186 E-score
6,AGAGTATA,0.262 ± 0.0847 E-score
7,AATACGAG,0.233 ± 0.00564 E-score
8,ATTGACAC,0.3147 ± 0.00157 E-score
9,CCATACCC,0.274 ± 0.0803 E-score
10,CGTGTCAG,0.202 ± 0.0504 E-score
11,GATCTATA,0.298 ± 0.0183 E-score
12,CGCGTATC,0.424 ± 0.00815 E-score
13,ATACTTAA,0.19 ± 0.132 E-score
14,ATAGACAC,0.285 ± 0.0262 E-score
15,ATCCCCAA,0.294 ± 0.0584 E-score
16,CCATGATA,0.376 ± 0.00711 E-score
17,GCTGATCA,0.198 ± 0.00374 E-score
18,GGTATTGA,0.3862 ± 0.0022 E-score
19,GTAATCTA,0.15 ± 0.0468 E-score
20,AACGTATA,0.167 ± 0.109 E-score
21,ACGTATTC,0.234 ± 0.0548 E-score
22,GGCCGATA,0.29107 ± 0.000269 E-score

row,Sequence,binding signal
1,CTGGTCTA,0.201 ± 0.0694 E-score
2,ATATCGTC,0.382 ± 0.0428 E-score
3,ACATATAG,0.162 ± 0.052 E-score
4,CGACACCA,0.416 ± 0.0371 E-score
5,GTATTTAA,0.172 ± 0.0151 E-score
6,CATTATAC,0.28 ± 0.0245 E-score
7,ATACGGTC,0.256 ± 0.0328 E-score
8,AAGATATA,0.28 ± 0.0929 E-score
9,ATCAGTCA,0.2227 ± 0.00177 E-score
10,AGGACACC,0.366 ± 0.0116 E-score
11,AATTGATC,0.291 ± 0.0151 E-score
12,ATATCGTA,0.402 ± 0.0509 E-score
13,CATGTGAG,0.152 ± 0.0831 E-score
14,AATACATA,0.242 ± 0.0372 E-score
15,ACCGAGAT,0.26507 ± 0.000212 E-score
16,ACAATACC,0.318 ± 0.028 E-score
17,GGATCCGA,0.376 ± 0.0683 E-score
18,CTAGATAG,0.197 ± 0.0328 E-score
19,CTGGGATC,0.297 ± 0.0767 E-score
20,AGGGTAAT,0.205 ± 0.0122 E-score

# From article PMC10668032, “Altered binding affinity of SIX1-Q177R correlates with enhanced WNT5A and WNT pathway effector expression in Wilms tumor”
